Reference: paper PMC11006913

Experiments:
Experiment in all cases: PBM; 200 nM protein, PBS
Conditions in all cases: dsDNA, one strand shown
HESX1 [1] = target: HESX1 (Homo sapiens, UniProt Q9UBX0 95-180, R165K)
HESX1 [2] = target: HESX1 (Homo sapiens, UniProt Q9UBX0 95-180)
HESX1 [3] = target: HESX1 (Homo sapiens, UniProt Q9UBX0 95-180, R109Q)
HESX1 [4] = target: HESX1 (Homo sapiens, UniProt Q9UBX0 95-180, P111T)
HESX1 [5] = target: HESX1 (Homo sapiens, UniProt Q9UBX0 95-180, F115L)
Sequence of HESX1 (Homo sapiens, UniProt Q9UBX0 95-180, F115L) (Q9UBX0 95-180 F115L): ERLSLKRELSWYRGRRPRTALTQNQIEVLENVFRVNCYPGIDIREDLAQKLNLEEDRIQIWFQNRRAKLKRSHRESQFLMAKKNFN

Sequence of HESX1 (Homo sapiens, UniProt Q9UBX0 95-180, R109Q) (Q9UBX0 95-180 R109Q): as the sequence (Q9UBX0 95-180 F115L) above, with R15Q, L21F counted along it
Sequence of HESX1 (Homo sapiens, UniProt Q9UBX0 95-180) (Q9UBX0 95-180): as the sequence (Q9UBX0 95-180 F115L) above, with L21F counted along it
Sequence of HESX1 (Homo sapiens, UniProt Q9UBX0 95-180, P111T) (Q9UBX0 95-180 P111T): as the sequence (Q9UBX0 95-180 F115L) above, with P17T, L21F counted along it
Sequence of HESX1 (Homo sapiens, UniProt Q9UBX0 95-180, R165K) (Q9UBX0 95-180 R165K): as the sequence (Q9UBX0 95-180 F115L) above, with L21F, R71K counted along it

Sequence: AGACGCTC
- binding signal (HESX1 [1]): 6.35 upbm affinity estimate (log intensity, higher = more binding, comparable within an allelic series)
- binding signal (HESX1 [2]): 6.34 upbm affinity estimate (log intensity, higher = more binding, comparable within an allelic series)
- binding signal (HESX1 [3]): 6.5 upbm affinity estimate (log intensity, higher = more binding, comparable within an allelic series)
- binding signal (HESX1 [4]): 6.36 upbm affinity estimate (log intensity, higher = more binding, comparable within an allelic series)
- binding signal (HESX1 [5]): 6.54 upbm affinity estimate (log intensity, higher = more binding, comparable within an allelic series)

Sequence: AGCTTGCG
- binding signal (HESX1 [1]): 6.46 upbm affinity estimate (log intensity, higher = more binding, comparable within an allelic series)
- binding signal (HESX1 [2]): 6.4 upbm affinity estimate (log intensity, higher = more binding, comparable within an allelic series)
- binding signal (HESX1 [3]): 6.39 upbm affinity estimate (log intensity, higher = more binding, comparable within an allelic series)
- binding signal (HESX1 [4]): 6.32 upbm affinity estimate (log intensity, higher = more binding, comparable within an allelic series)
- binding signal (HESX1 [5]): 6.52 upbm affinity estimate (log intensity, higher = more binding, comparable within an allelic series)

Sequence: ACTCAATA
- binding signal (HESX1 [1]): 7.78 upbm affinity estimate (log intensity, higher = more binding, comparable within an allelic series)
- binding signal (HESX1 [2]): 7.87 upbm affinity estimate (log intensity, higher = more binding, comparable within an allelic series)
- binding signal (HESX1 [3]): 7.28 upbm affinity estimate (log intensity, higher = more binding, comparable within an allelic series)
- binding signal (HESX1 [4]): 7.59 upbm affinity estimate (log intensity, higher = more binding, comparable within an allelic series)
- binding signal (HESX1 [5]): 7.33 upbm affinity estimate (log intensity, higher = more binding, comparable within an allelic series)

Sequence: ACGCCTCG
- binding signal (HESX1 [1]): 6.4 upbm affinity estimate (log intensity, higher = more binding, comparable within an allelic series)
- binding signal (HESX1 [2]): 6.35 upbm affinity estimate (log intensity, higher = more binding, comparable within an allelic series)
- binding signal (HESX1 [3]): 6.36 upbm affinity estimate (log intensity, higher = more binding, comparable within an allelic series)
- binding signal (HESX1 [4]): 6.4 upbm affinity estimate (log intensity, higher = more binding, comparable within an allelic series)
- binding signal (HESX1 [5]): 6.44 upbm affinity estimate (log intensity, higher = more binding, comparable within an allelic series)

Sequence: AAGGGCAC
- binding signal (HESX1 [1]): 6.53 upbm affinity estimate (log intensity, higher = more binding, comparable within an allelic series)
- binding signal (HESX1 [2]): 6.41 upbm affinity estimate (log intensity, higher = more binding, comparable within an allelic series)
- binding signal (HESX1 [3]): 6.62 upbm affinity estimate (log intensity, higher = more binding, comparable within an allelic series)
- binding signal (HESX1 [4]): 6.56 upbm affinity estimate (log intensity, higher = more binding, comparable within an allelic series)
- binding signal (HESX1 [5]): 6.62 upbm affinity estimate (log intensity, higher = more binding, comparable within an allelic series)

Sequence: GACGGCGA
- binding signal (HESX1 [1]): 6.46 upbm affinity estimate (log intensity, higher = more binding, comparable within an allelic series)
- binding signal (HESX1 [2]): 6.46 upbm affinity estimate (log intensity, higher = more binding, comparable within an allelic series)
- binding signal (HESX1 [3]): 6.44 upbm affinity estimate (log intensity, higher = more binding, comparable within an allelic series)
- binding signal (HESX1 [4]): 6.52 upbm affinity estimate (log intensity, higher = more binding, comparable within an allelic series)
- binding signal (HESX1 [5]): 6.44 upbm affinity estimate (log intensity, higher = more binding, comparable within an allelic series)

Sequence: CGGACAGA
- binding signal (HESX1 [1]): 6.41 upbm affinity estimate (log intensity, higher = more binding, comparable within an allelic series)
- binding signal (HESX1 [2]): 6.53 upbm affinity estimate (log intensity, higher = more binding, comparable within an allelic series)
- binding signal (HESX1 [3]): 6.49 upbm affinity estimate (log intensity, higher = more binding, comparable within an allelic series)
- binding signal (HESX1 [4]): 6.59 upbm affinity estimate (log intensity, higher = more binding, comparable within an allelic series)
- binding signal (HESX1 [5]): 6.58 upbm affinity estimate (log intensity, higher = more binding, comparable within an allelic series)

Sequence: AGCGTGGC
- binding signal (HESX1 [1]): 6.53 upbm affinity estimate (log intensity, higher = more binding, comparable within an allelic series)
- binding signal (HESX1 [2]): 6.42 upbm affinity estimate (log intensity, higher = more binding, comparable within an allelic series)
- binding signal (HESX1 [3]): 6.46 upbm affinity estimate (log intensity, higher = more binding, comparable within an allelic series)
- binding signal (HESX1 [4]): 6.48 upbm affinity estimate (log intensity, higher = more binding, comparable within an allelic series)
- binding signal (HESX1 [5]): 6.64 upbm affinity estimate (log intensity, higher = more binding, comparable within an allelic series)

Sequence: CTAGGCCC
- binding signal (HESX1 [1]): 6.43 upbm affinity estimate (log intensity, higher = more binding, comparable within an allelic series)
- binding signal (HESX1 [2]): 6.46 upbm affinity estimate (log intensity, higher = more binding, comparable within an allelic series)
- binding signal (HESX1 [3]): 6.51 upbm affinity estimate (log intensity, higher = more binding, comparable within an allelic series)
- binding signal (HESX1 [4]): 6.58 upbm affinity estimate (log intensity, higher = more binding, comparable within an allelic series)
- binding signal (HESX1 [5]): 6.46 upbm affinity estimate (log intensity, higher = more binding, comparable within an allelic series)

Sequence: TCCTGCCA
- binding signal (HESX1 [1]): 6.57 upbm affinity estimate (log intensity, higher = more binding, comparable within an allelic series)
- binding signal (HESX1 [2]): 6.47 upbm affinity estimate (log intensity, higher = more binding, comparable within an allelic series)
- binding signal (HESX1 [3]): 6.52 upbm affinity estimate (log intensity, higher = more binding, comparable within an allelic series)
- binding signal (HESX1 [4]): 6.56 upbm affinity estimate (log intensity, higher = more binding, comparable within an allelic series)
- binding signal (HESX1 [5]): 6.6 upbm affinity estimate (log intensity, higher = more binding, comparable within an allelic series)

Sequence: AGAGGAGC
- binding signal (HESX1 [1]): 6.5 upbm affinity estimate (log intensity, higher = more binding, comparable within an allelic series)
- binding signal (HESX1 [2]): 6.51 upbm affinity estimate (log intensity, higher = more binding, comparable within an allelic series)
- binding signal (HESX1 [3]): 6.44 upbm affinity estimate (log intensity, higher = more binding, comparable within an allelic series)
- binding signal (HESX1 [4]): 6.47 upbm affinity estimate (log intensity, higher = more binding, comparable within an allelic series)
- binding signal (HESX1 [5]): 6.59 upbm affinity estimate (log intensity, higher = more binding, comparable within an allelic series)
